The source of these data is ChEMBL document CHEMBL4513216, “Probing the Open Global Health Chemical Diversity Library for Multistage-Active Starting Points for Next-Generation Antimalarials” (ACS Infect Dis, 2020).

In all, about 69,000 compounds went through this assay and about 8,600 (12%) showed an effect of 50% or more. What follows is part of a selection rich in strong results, with near analogues and random picks from the rest.

For this test, the system named is Plasmodium berghei. The experiment in a line: Screen against P. berghei liver stage (PbLuc), transformed with Luciferase, at 10uM. In kind it is functional, HepG2. The settings on record: tested at 10 uM.
In the case of `CCOC(=O)NCCC(=O)NCc1ccc(Oc2cccc(F)c2)nc1`, the INHIBITION is 35.5%.
Regarding `COc1cccc(-c2noc(C3CCN(Cc4cccs4)C3)n2)c1` (stereo unspecified), the INHIBITION was determined as 49.6%.
Consider `c1cncc(COC[C@@H]2CCC[C@]23CNCCO3)c1`, for which the INHIBITION is reported as 22.2%.
The figure for `Cc1nc(-c2ccncc2)ncc1C(C)NC(=O)C1=NN(C)C(=O)CC1` (stereo unspecified) is -9.29%; for `O=C(NC1CC1)C1CCN(c2cccc(C(F)(F)F)n2)CC1` it is 86.8%; for `Cc1nc(C2CCCN2CC(=O)Nc2c(C)n[nH]c2C)no1` (stereo unspecified) it is 27.8%.
The figure for `Cc1ccc(N2CCN(CC3CC3)C3(CCN(C(C)C)CC3)C2=O)cn1` is 27.5%; for `CCn1cc(NC(=O)NCC(C)O)cn1` (stereo unspecified) it is 13.1%; for `Cc1cc(N2CCN(Cc3ccnn3C)CC2)cc(C2CCCN2)n1` (stereo unspecified) it is 37.45%.
In the case of `CCn1c(C)cc(C(=O)N2CCCC(C(=O)c3nccn3C)C2)c1C` (stereo unspecified), the INHIBITION stood at -1.09%.
As for `CC(C#N)CSc1ccccc1NCC(=O)NC(C1CC1)C1CC1` (stereo unspecified), the INHIBITION is given as 43.4%.
On to `COc1ccc(CN(C)[C@@H]2COC[C@H]2c2ccc(F)cc2)c(OC)c1`, for which the INHIBITION came to 59.9%.
Take `O=C(c1cc2c([nH]c1=O)CCC2)N1CCCCC1c1cccc(F)c1` (stereo unspecified): the INHIBITION is on record as 54.7%.
On to `Clc1ccc2oc(C3CCN(Cc4nc(C5CC5)no4)CC3)nc2c1`, for which the INHIBITION came out at 42.6%.
As to `Cc1nc(CCCNC(=O)[C@H]2CNC[C@@H](C(=O)N3CCCC3)C2)sc1C`, the INHIBITION was 6.72%.
As for `COc1cccc(OC2CN(C(=O)C3CCCN(C(=O)N(C)C)C3)C2)c1` (stereo unspecified), the INHIBITION is 42.6%.
Turning to `CCn1cc(Br)c(C(=O)NCc2cnn(C)c2)n1`, the INHIBITION is reported as -13.2%.
As to `COc1cccc(CC(=O)N2CCCC(c3nncn3C)C2)c1` (stereo unspecified), the INHIBITION came out at -26.6%.
As to `O=S(=O)(c1ccc(-c2cnco2)cc1)N1CCCC2(CCNCC2)CC1`, the INHIBITION amounted to 52.7%.
For `Cc1cnn(C2CN(Cc3nc(-c4cccnc4)no3)C2)c1`, the INHIBITION came out at 18.2%.
`CC(=O)N1CCCN(C2CCCCc3ccccc32)CC1` (stereo unspecified): the INHIBITION is recorded as 55.4%.
With `O=C(O)c1ccccc1-c1ccc(CN2CCC(CO)CC2)cn1`, the INHIBITION was 9.98%.
`CC(C)C[C@H](NC(=O)N1CCC(Cc2ccccc2)CC1)C(=O)O`: the INHIBITION turned out to be 43.4%.
For `CCc1cnc(N2CC[C@H]3[C@H]2CC(=O)N3c2cccnc2)nc1`, the INHIBITION is -34.7%.
For the molecule `CCOCCCNC(=O)C1CCC(=O)N(CCc2ccc(Cl)cc2)C1` (stereo unspecified), the INHIBITION turned out to be 16.3%.
Consider `CCc1ccc(CCNc2ncnc3c2CCN(C(=O)C2CC2)C3)cc1`, for which the INHIBITION is 71.1%.
Take `Cc1nc(CN(C)C2CCCN(c3cccnn3)C2)oc1C` (stereo unspecified): the INHIBITION is listed as -21.8%.
Take `COc1ccc(F)c(-c2nccn2CCN2CCCC2)c1`: the INHIBITION stood at 18.2%.
On to `Cc1cc(C)n(CC2CCCN2C(=O)c2cccnc2N(C)C)n1` (stereo unspecified), for which the INHIBITION is recorded as 21%.
As for `CN(Cc1ccco1)[C@@H]1CN(Cc2nccs2)C[C@@H]2CCCO[C@@H]21`, the INHIBITION is 44.3%.
For `O=S(=O)(NCc1ccnc(-n2ccnc2)c1)c1cncc(Cl)c1` the value was 15.2%.
